Laboratory results published in PubChem BioAssay AID686964 (The Scripps Research Institute Molecular Screening Center, 2013).
About 1,100 (0.3%) of roughly 370,000 compounds were called active. Shown is part of a subset that was picked to be rich in actives. A number with no mark means an inactive call. Cut-off read from the data, not from the text of the source: active = inhibition above about 13%; inactive = the rest.

What follows are compounds tested against Methyl-CpG-binding domain protein 2 (Homo sapiens) (UniProt Q9UBB5) (assay: MBD2-DBD methyl-oligonucleotide interaction blockers – biochemical, TR-FRET, DNA-binding domain, human, primary screen (AID 686964)). Settings: MBD2 binding to methylated oligonucleotide, at 4.4 µM, stronger effect = higher value.
Methyl-CpG-binding domain protein 2 (Homo sapiens), sequence (Q9UBB5 whole entry, looked up, the tested form may be a part): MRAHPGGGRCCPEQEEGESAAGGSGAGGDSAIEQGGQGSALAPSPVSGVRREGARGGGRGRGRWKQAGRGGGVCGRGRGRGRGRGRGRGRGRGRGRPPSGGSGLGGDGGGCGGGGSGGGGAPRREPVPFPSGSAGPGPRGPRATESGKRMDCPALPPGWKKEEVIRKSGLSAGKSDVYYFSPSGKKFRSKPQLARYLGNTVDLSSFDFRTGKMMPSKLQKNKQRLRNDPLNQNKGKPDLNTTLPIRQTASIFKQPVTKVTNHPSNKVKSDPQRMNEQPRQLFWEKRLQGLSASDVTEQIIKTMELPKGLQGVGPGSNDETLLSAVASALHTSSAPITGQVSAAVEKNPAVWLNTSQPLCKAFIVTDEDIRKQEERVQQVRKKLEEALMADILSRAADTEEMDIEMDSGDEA
In the case of `CCC(CC)C(C(=O)NC1CCCC1)N1CCN(c2cc(C)nc3ccccc23)CC1` (stereo not given), the inhibition is reported as -3.59%.
With `Nc1ncnc2c1ncn2[C@@H]1O[C@H](C(=O)N[C@@H](CCc2ccccc2)C(=O)N2CCCN(Cc3cccs3)CC2)[C@@H](O)[C@H]1O` the inhibition was 1.63%.
In the case of `C=C1c2c(Cl)ccc(O)c2C(O)=C2C(=O)[C@]3(O)C(O)=C(C(N)=O)C(=O)[C@@H](N(C)C)[C@@H]3[C@@H](O)C12` (stereo not given in full), the inhibition is reported as 27.8% (active).
`O=C1CCC2(CCC(c3ccc(Cl)cc3)CC2)N1CCO` (stereo not given) was tested, and the inhibition was -0.8%.
In the case of `COC(=O)c1c(NC(=O)c2ccc(S(=O)(=O)N3CCOCC3)cc2)sc2c1CCN(C(C)C)C2`, the inhibition is reported as 13.3% (active).
`CN(C)CCNC(=O)Cc1ccc([N+](=O)[O-])cc1` was tested, and the inhibition was -0.79%.
`O=C(CCl)NC1CCCCN(Cc2cccc(C(F)(F)F)c2)C1=O` (stereo not given) was tested, and the inhibition was 3.06%.
Compound `COc1ccc(CSc2nnc(-c3cccc(C)c3)n2C)cc1` has an inhibition of 0%.
With `CCOc1ccc(N(CC(=O)NCCOc2ccccc2OC)S(=O)(=O)c2ccccc2)cc1` the inhibition was 15.1% (active).
With `C=CCn1c(=S)[nH]c2scc(-c3ccco3)c2c1=O` the inhibition was 21.2% (active).
`Cc1cc(C)nc(NC(=S)N2CCN(c3ccc(C(F)(F)F)cn3)CC2)c1` showed an inhibition of -0.18%.
For `COC(=O)c1cccc(NS(C)(=O)=O)c1`, the inhibition was -3.55%.
`COC(=O)c1ccc(SCc2ccccc2)nc1` gave an inhibition of -4.53%.
`O=P(c1cccs1)(c1cccs1)c1cccs1` gave an inhibition of 0.79%.
`O=C1CC(c2ccc3c(c2)OCO3)N=C2N(CC3CC3)C/C(=C/c3ccccc3)N12` (stereo not given) was tested, and the inhibition was -1.23%.
For `COc1ccc(OCc2cc(C(=O)NCC3(C)COC3)no2)c(Cl)c1`, the inhibition was 17.4% (active).
In the case of `O=C1NC(=O)C(c2ccc(Cl)cc2)N1` (stereo not given), the inhibition is reported as 0.89%.
`COC(=O)C(=Nc1ccccc1)/C(C(=O)C(=O)N(C)c1ccccc1)=C(\O)c1ccc(Cl)cc1` showed an inhibition of -5.32%.
For `CC(=O)Nc1cccc(C(=O)OCN2C(=O)c3ccccc3C2=O)c1`, the inhibition was 6.26%.
`O=C(O)Cn1cnc2c(NCc3ccccc3)ncnc21` showed an inhibition of -3.02%.
Work on `Cc1c(CN2CCC(C)CC2)c(=O)n(-c2ccccc2)n1C` yielded an inhibition of 2.32%.
`COCCNC(=S)N(C)[C@H]1C[C@H]2c3[nH]c4ccccc4c3CCN2C[C@H]1[C@H](C)O` gave an inhibition of -2.52%.
Work on `CCC(=O)Nc1ccc2c(c1)C(=O)N(C)[C@@H]1CC[C@@H](CC(=O)NCCc3ccccc3)O[C@H]1CO2` yielded an inhibition of -1.77%.
`C[C@@H]1CN([C@@H](C)CO)C(=O)c2cccc(NC(=O)Nc3cccc4ccccc34)c2O[C@H]1CN(C)S(=O)(=O)c1ccccc1F` was tested, and the inhibition was -5.98%.
With `Cc1cc(C)c2nc(-c3ccco3)cc(C(=O)O)c2c1` the inhibition was 13.2% (active).
`O=C(C[C@H]1C(=O)N(c2ccc(F)c(F)c2)C[C@@H]1Cc1ccccc1)Nc1ccccc1` was tested, and the inhibition was 5.88%.
With `CC(C)CCN1CCC(C)(NC(=O)c2ccccc2)C1=O` (stereo not given) the inhibition was 0.15%.
`O=C(Nc1cc(F)cc(F)c1)OC1CCC12CCC(c1ccccc1)CC2` (stereo not given) was tested, and the inhibition was 0.3%.
`O=C(NCCCc1ccccc1)[C@H](Cc1ccccc1)NC1(C(=O)NCCc2c[nH]c3ccccc23)CCC1` was tested, and the inhibition was -4.2%.
Compound `CN(C)Cc1cn(-c2ccc(-c3noc4c3C(=O)N(CC(=O)N3CCOCC3)CC4)cc2)nn1` has an inhibition of -2.86%.
With `CSc1ncccc1C(=O)N1CCCC(Nc2ccc(F)c(F)c2)C1` (stereo not given) the inhibition was 2.81%.
For `c1coc(CCNc2ncnc3ccc(-c4ccc5c(c4)OCO5)cc23)c1`, the inhibition was -2.55%.
For `COc1ccc(COC[C@H](CC(C)C)N2CCN(C(=O)c3cccc(C(F)(F)F)c3)CCC2=O)cc1`, the inhibition was 13.4% (active).
`CCC(=O)OCCCN1C(=O)CCC12CCC(c1ccccc1)CC2` (stereo not given) showed an inhibition of 3.38%.
In the case of `COC(=O)[C@]12C[C@H](CC(=O)NCCC(C)C)C(=O)N(CCc3ccc(OC)c(OC)c3)C1=C[C@H](C(C)(C)C)O[C@@H]2C`, the inhibition is reported as 19.2% (active).
With `COc1ccc2[nH]c3c(C)c4cc[n+](C)cc4c(C)c3c2c1` the inhibition was 109% (active).
`CCOC(=O)CNC(=O)/C=C/c1c(Cl)cccc1Cl` gave an inhibition of -5.98%.
Work on `COc1ccc(-c2noc(CCCC(=O)NC3CCCC3)n2)cc1OC` yielded an inhibition of -2.51%.
Work on `c1nc(COc2nsnc2N2CCOCC2)cs1` yielded an inhibition of -0.47%.
In the case of `CCOC(=O)C1C(=O)NCC1c1ccccc1` (stereo not given), the inhibition is reported as -0.38%.
`COc1ccc(Cn2cc(COC(=O)N(C)Cc3ccccc3)nn2)cc1` was tested, and the inhibition was 1.89%.
With `Cc1cccc(S(=O)(=O)N(C)C[C@@H]2OCc3cnnn3CCCC(=O)N([C@H](C)CO)C[C@@H]2C)c1` the inhibition was 3.06%.
With `CCCN(CC(=O)NC(=O)NC1CCCCC1)CC(=O)Nc1cc(Cl)ccc1Cl` the inhibition was -5.45%.
For `CCOc1ccc(NC(=O)c2cc(C)nc3ccccc23)cc1`, the inhibition was 16.2% (active).
Compound `Cc1ccc(NC(=O)Cc2cccc(F)c2)c(S(=O)(=O)N2CCOCC2)c1` has an inhibition of -5.33%.
`O=C(CC1CCCCC1)Nc1c2c(nn1-c1ccc(F)cc1)CS(=O)(=O)C2` was tested, and the inhibition was 15.6% (active).
`COc1ccc(-c2cc(=O)oc3cc(OCC(=O)N(C)C4CCS(=O)(=O)C4)ccc23)cc1` (stereo not given) showed an inhibition of 2.11%.
With `O=C(CSc1nc2ccccc2nc1N1CCCCC1)N1CCN(S(=O)(=O)c2cccc([N+](=O)[O-])c2)CC1` the inhibition was -6.32%.
In the case of `COc1cccc2c1C(=O)c1c(O)c3c(c(O)c1C2=O)CC(O)(C(C)=NNC(=O)c1ccc(Cl)c(Cl)c1)CC3OC1CC(N)C(O)C(C)O1` (stereo not given), the inhibition is reported as 111% (active).
In the case of `CCOC(=O)c1ccccc1NC(=O)COC(=O)CCC(=O)N1CCOCC1`, the inhibition is reported as 3.48%.
`COc1ccccc1C(=O)Nn1cnnc1` gave an inhibition of 3.63%.
`CC(=O)N1CCc2cc(S(=O)(=O)NCCC(=O)N3CCCC3)ccc21` was tested, and the inhibition was 0.46%.
`CCOC(=O)C1C(c2ccc(O)cc2)NC(=O)NC1(O)C(F)(F)F` (stereo not given) showed an inhibition of -5.62%.
With `C=CS(=O)(=O)N(Cc1nnn(Cc2ccccc2)c1Br)[C@H](C(=O)OC)C(C)C` the inhibition was -4.08%.
With `CN(C)[C@@H]1C(=O)C(C(N)=O)=C(O)[C@@]2(O)C(=O)C3=C(O)c4c(O)ccc(Cl)c4[C@@H](O)[C@H]3C[C@@H]12` the inhibition was 17.8% (active).
Work on `COC(=O)c1ccc2nc(-c3ccccc3)c(Cc3ccc(OC)cc3C)n2c1` yielded an inhibition of 10.6%.
For `CCOc1ccc(S(=O)(=O)N2CCC(c3ccccc3)CC2)cc1C(=O)O`, the inhibition was 22.6% (active).
With `CC(=O)c1ccccc1NC(=O)CC1(CC(=O)O)CCCCC1` the inhibition was -1.55%.
Compound `CCC[C@H]1C(=O)CC[C@@]23CCCN2C(=O)CCC[C@@H]13` has an inhibition of -0.46%.
Work on `CCOC(=O)C1CCCN(C(=O)c2ccc(N(C)C)cc2)CC1` (stereo not given) yielded an inhibition of 7.99%.
`O=S1(=O)c2ccc(Br)cc2OC[C@H](Cc2ccccc2)N1Cc1cn(Cc2ccccc2)nn1` gave an inhibition of 9.67%.
Work on `Oc1ccc(/C=C/c2c(F)cccc2F)c2cccnc12` yielded an inhibition of -0.79%.
`Fc1ccc2nc(COCc3nc4ccc(F)cc4[nH]3)[nH]c2c1` gave an inhibition of -0.41%.
`COC(=O)c1cc2c(c3c4ccccc4n(S(=O)(=O)c4cccc(C)c4)c13)C(=O)N(Cc1ccccc1)C2` showed an inhibition of 0.83%.
`CCc1c(-c2ccc(F)cc2)ncn1Cc1cccc(-c2ccccc2)c1` showed an inhibition of 1.61%.
Compound `COc1ccc(C2Nc3ccccc3C(=O)N2Cc2cccs2)cc1COc1c(C)cccc1C` (stereo not given) has an inhibition of -1.94%.
`CCC(=O)c1c(CC)c2n3c1=CC[C@H]3CC(Br)C=2` (stereo not given in full) showed an inhibition of 1.67%.
Work on `C/C=C/c1ccc(OCCCCN2CCC(C)CC2)c(OC)c1` yielded an inhibition of -2.18%.
Compound `C[C@@H]1ON(C)[C@H]2C[C@H]3c4cc(N5CCOCC5)ccc4CCN3C[C@@H]12` has an inhibition of -5.34%.
`O=C1CC[C@@]23CCCN2C(=O)CCC[C@H]3[C@H]1Cc1ccccc1` was tested, and the inhibition was 1.8%.
`C=CCN1C(=O)[C@@H](CC(=O)N2CCN(C(=O)c3ccco3)CC2)[C@]2(C(=O)OC)CCCCC=C12` showed an inhibition of 3.2%.
`CCOC(=O)C1CCN(C(=O)C(C)(C)NC(=O)Nc2ccccc2Cl)CC1` was tested, and the inhibition was 1.47%.
`CCCCC(=O)N[C@@H]1CC[C@@]23CCCN2C(=O)CCC[C@H]3[C@H]1C` gave an inhibition of -0.72%.
`Cc1cc(C)c(S(=O)(=O)NCC2CCC(C(=O)NCc3ccc4c(c3)OCO4)CC2)c(C)c1` (stereo not given) gave an inhibition of 1.75%.
`CC(C)c1nc(CNC(=O)CC2C(=O)NCCN2Cc2ccoc2)cs1` (stereo not given) was tested, and the inhibition was -4.85%.
In the case of `COc1cccc(/C=C2\CC3(OC(C)=O)CCCN2C3)c1` (stereo not given), the inhibition is reported as 1.18%.
In the case of `COCCNC(=O)Nc1ccc2nc(-c3ccco3)c(-c3ccco3)nc2c1`, the inhibition is reported as 53.7% (active).
`CC(=O)c1ccccc1NC(=O)COC(=O)C1COc2ccccc2O1` (stereo not given) was tested, and the inhibition was 28.3% (active).
With `Cc1ccc(S(=O)(=O)N(CCc2ccccc2)c2ccc3c(c2)C2CC3CCN2C(=O)OCc2ccccc2)cc1` (stereo not given) the inhibition was -6.75%.
Work on `COC(=O)[C@@H]1CC(O)CN1C(=O)C12CC3CC(CC(C3)C1)C2` (stereo not given in full) yielded an inhibition of 2.14%.
`COc1ccc(Cl)cc1NC(=O)COC(=O)c1ccc(Br)o1` gave an inhibition of -1.28%.
`Cc1c(C(=O)N2CC(C)OC(C)C2)sc2nc(-c3ccccc3)cn12` (stereo not given) showed an inhibition of -0.32%.
With `C=CCN(C(=O)[C@@H](CCCC)[C@@H](O)c1ccc(Cl)cc1)c1ccccc1` the inhibition was 15.9% (active).
`COC(=O)c1ccc2nc(-c3ccc(Cl)cc3)c(Cc3cccc(F)c3)n2c1` was tested, and the inhibition was 2.68%.
Compound `Cc1ccc(N(C(=O)c2snc(C(N)=O)c2N)C(C(=O)NCC2CCCO2)c2c[nH]c3ccccc23)cc1` (stereo not given) has an inhibition of 0.5%.
